Test results taken from the supplement of paper PMC3334620.
Over roughly 33,000 sequences, “E-score (-0.5 to 0.5)” has its median near -0.0034; the highest 2% begin near 0.25. The entries come from a sample that favours the highest values as a whole.

The sequences below were run against T1, Yap3 (UniProt P38749) (assay: PBM E-score (8-mer binding enrichment) (E-score (-0.5 to 0.5)); higher = stronger / more preferred TF binding). Conditions: protein concentration: 100 nM; construct: GST-full length.
T1 sequence: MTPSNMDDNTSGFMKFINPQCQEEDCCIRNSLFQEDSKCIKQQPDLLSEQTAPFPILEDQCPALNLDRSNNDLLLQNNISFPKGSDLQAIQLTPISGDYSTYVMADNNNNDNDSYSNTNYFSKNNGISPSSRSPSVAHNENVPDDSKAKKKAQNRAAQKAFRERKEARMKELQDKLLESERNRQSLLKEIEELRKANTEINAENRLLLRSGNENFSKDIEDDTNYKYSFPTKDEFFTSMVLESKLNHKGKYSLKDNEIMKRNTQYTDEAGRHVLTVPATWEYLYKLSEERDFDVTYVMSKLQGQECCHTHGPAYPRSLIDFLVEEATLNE
Description: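 Universal 'all 10-mer' protein binding microarrays (Agilent AMADID 015681) probed with GST-tagged S. cerevisiae TFs (full-length or DBD) made by in vitro transcription/translation (PURExpress), about 100-200 nM. Bound TF was detected with fluorescent anti-GST. Each ungapped 8-mer (which stands for itself and its reverse complement) is scored by the PBM enrichment score (E-score), a modified Wilcoxon-Mann-Whitney statistic from -0.5 to +0.5, computed with the Universal PBM Analysis Suite. Scale: above 0.35 generally sequence-specific binding.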

Point of comparison: ATTAGATA, “PBM E-score” value 0.178. Against it:
- CACGGCCG — lower, -0.0612
- CTACTCTA — lower, 0.148
- AAAGGGCG — lower, -0.0936
- AGTAGTGG — lower, 0.0946
- ATCTGCGG — lower, -0.0331
- ATCTATAA — lower, 0.0384
- CTACTAGC — lower, 0.097
- TAAGTAGA — lower, 0.109
- AGATGACG — lower, 0.108
- CTGTGGCC — lower, -0.361
- CTGTTCAA — lower, 0.0116
- AGGTCGAT — lower, 0.167
- GCCGATCA — lower, 0.00289
- ATATTTAC — higher, 0.208
- CTATTTAA — lower, 0.0559
- ATATTTAA — higher, 0.339
- GTAACAGA — lower, 0.105
- ATTATTCC — higher, 0.248
- ATTATTCA — higher, 0.277
- GTTATTCA — higher, 0.193
- CTTATTCA — lower, 0.106
- ACTATTCG — higher, 0.231
- ATTATTCG — higher, 0.274
- ATACCCAG — lower, -0.0813
- AACAATTA — higher, 0.323
- ACCAATTG — lower, -0.0264
- ATCAATTC — lower, -0.0493
- ATCAATTA — higher, 0.318
- AACAATTC — lower, 0.106
- AACAATTG — lower, -0.0238
- ATCAATTG — lower, 0.159
- ACCAATTA — higher, 0.274
- GCCAATTA — higher, 0.193
- CGTAGCTA — lower, -0.05
- GGAGCAAA — lower, 0.016
- CATAGCAC — lower, 0.0592
- ACACCACA — lower, 0.0359
- AGCCTCAT — lower, -0.158
- ACAAGGGG — lower, -0.193
- ATTAGATG — higher, 0.261
- ATTAGATC — lower, 0.0781
- TCTTCAAA — lower, 0.0414
- ACTGCCAG — lower, -0.0114
- GAATTATA — higher, 0.237
- AAATTATA — higher, 0.249
- CAATTATA — lower, 0.167
- GAATTAGA — lower, 0.136
- TAATTATA — higher, 0.285
- CAATTAGA — lower, 0.0631
- CAATTATG — higher, 0.214
- CAATTATC — higher, 0.273
- TAATTAGA — higher, 0.291
- CTACCATA — lower, 0.152
- CCGTGAAG — lower, -0.167
- ATACCATA — higher, 0.241
- CTAGATCC — lower, -0.0756
- GCGAAGGA — lower, -0.201
- AACGAGGA — lower, 0.0742
- GACTAACA — lower, 0.142
- CAATACAA — higher, 0.187
- TAATACTA — higher, 0.367
- GACTAATA — higher, 0.326
- AACTAATA — higher, 0.342
- AACTAATG — higher, 0.23
- TAATACAA — higher, 0.279
- AAATACTA — lower, 0.141
- AAATACAA — higher, 0.197
- AACTAATT — lower, 0.149
- GACTAATC — lower, 0.175
- CAATACTA — lower, 0.0409
- CAAATCTC — lower, 0.0919
- TACAGCTA — lower, -0.115
- GCATGACC — lower, -0.158
- TCCTTCAA — lower, 0.026
- CCCTTGAC — lower, -0.0534
- CGACAGGA — lower, 0.0296
- AAGTAACC — lower, 0.0184
- ACCTAGAC — lower, -0.229
- GAGACGGC — lower, -0.138
- GAAAGATC — lower, -0.0498
- ATCCAGTG — lower, 0.0972
- ACTCCAAT — lower, 0.0453
- GAAATACC — lower, 0.0809
- GGTCAGTA — lower, -0.139
- TGTAGTAA — lower, 0.128
- CACTAATA — higher, 0.225
- GCCTAATA — lower, 0.0577
- ACCTAATC — higher, 0.245
- ACCTAATA — higher, 0.274
- TACTACTA — higher, 0.223
- TACTAATA — higher, 0.267
- GAAAGCAC — lower, 0.112
- ACAGCAGG — lower, -0.126
- CGTCTGAA — lower, -0.104
- AACATAAG — higher, 0.308
- ATAATCAG — lower, 0.126
- CTAATCAC — higher, 0.271
- AACATACT — lower, 0.012
- CACATAAG — lower, 0.053
- AACATAAA — lower, 0.156
- ATAATCAT — higher, 0.344
- CTAATCAG — lower, 0.0826
- AACATACG — higher, 0.183
- AACATAAT — higher, 0.334
- ATAATCAA — lower, 0.139
- CTAATCAA — higher, 0.219
- GCATAAAA — lower, 0.147
- CGTTGAAC — lower, -0.07
- GCTAGGAC — lower, -0.11
- ATCTATCC — lower, 0.00162
- AAAGTGCT — lower, 0.0686
- CTCTATCC — lower, -0.00886
- CAGGAAGC — lower, 0.00172
- GACATAAC — higher, 0.22
- AACATAAC — higher, 0.269
- ATCATAAG — higher, 0.247
- ACCATAAA — lower, 0.141
- ATCATAAA — higher, 0.193
- ACCATAAT — higher, 0.264
- ATCATAAT — higher, 0.293
- ACCATAAG — lower, -0.0758
- CACATAAC — lower, -0.0392
- CTCTCTAC — lower, 0.111
- AGCTGGAA — lower, -0.178
- GCAACCCA — lower, -0.11
- AATGATAT — higher, 0.242
- AATGATAA — lower, 0.177
- AATGATAC — higher, 0.264
- CCTGATTA — higher, 0.18
- AATGATTA — higher, 0.325
- CATGATTA — higher, 0.28
- TATGATAA — higher, 0.228
- CATGATAA — higher, 0.255
- GATGATTA — lower, 0.0319
- AATGATAG — lower, 0.172
- AATGATTC — lower, 0.115
- CATGATTC — lower, 0.0254
- AGAACGCC — lower, -0.109
- CGCACATA — lower, -0.0836
- AAGTGGGT — lower, 0.0584
- AATTTGAA — lower, 0.131
- CCGAGCAA — lower, -0.0253
- CATATAGC — higher, 0.233
- ATACAAGG — lower, 0.145
- AGCGATTA — lower, 0.00413
- CGCGATTA — higher, 0.27
- CGCGATTC — higher, 0.198
- AGTAATAT — higher, 0.295
- GGTAATAC — higher, 0.208
- CGTAATAG — higher, 0.314
- GGTAATAA — lower, 0.165
- AGTAATAC — lower, 0.113
- CGTAATAA — higher, 0.29
- AGTAATAG — higher, 0.207
- CGTAATAC — higher, 0.318
- CGTAATGC — higher, 0.203
- CATAATAG — higher, 0.189
- AGTAATGC — lower, 0.13
- TGTAATAA — higher, 0.242
- CGGCATTA — higher, 0.21
- ACTCGTTC — lower, -0.0576
- AGTAAAAA — higher, 0.208
- AGTAATAA — higher, 0.254
- AGTAATGA — higher, 0.208
- ATTGGGGC — lower, -0.0386
- AGGCTATC — lower, -0.203
- CCGCGCGG — higher, 0.293
- CCGCGCTA — lower, 0.137
- GCGCGCGA — lower, 0.121
- CCGCGCGA — lower, 0.0991
- ACGCGCTA — lower, 0.0658
- ACGCGCGC — higher, 0.181
- GCGCGCGC — higher, 0.29
- CCGCGCGC — lower, 0.0469
- GCGCGCTA — higher, 0.257
- ACAACAGA — lower, -0.0683
- GATGTCCC — lower, -0.134
- AGGATCAG — lower, -0.151
- CGGCCCAG — lower, -0.332
- AGAAATGA — lower, 0.0784
- CCTGACAG — lower, -0.0186
- CGAGATAA — higher, 0.29
- GGAGATAA — lower, 0.107
- AGAGATAA — lower, 0.169
- GAGCCTTA — lower, -0.0398
- ACATGTTG — lower, 0.13
- ACATGTAA — higher, 0.184
- ACATGTAT — higher, 0.262
- ACATGTAC — lower, 0.112
- CCATGTAG — lower, -0.014
- ACATGTAG — higher, 0.302
- CAGAATCA — lower, 0.0924
- CCGCTAGG — lower, -0.128
- ACGCACGT — lower, -0.206
- ACGCACGC — higher, 0.262
- ACGCACGA — lower, 0.131
- TCATGGGA — lower, 0.00531
- CTTAAATA — lower, 0.092
- CATTAAAA — higher, 0.281
- TATTAAAA — higher, 0.217
- GTTAAATA — the same, 0.178
- ATTAAAAG — lower, 0.0983
- ATTAAAAC — higher, 0.236
- GATTAAAA — higher, 0.192
- ATTAAATC — higher, 0.211
- ATTAAACG — higher, 0.215
- ATTAAAAA — higher, 0.285
- ATTAAATA — higher, 0.268
- ATTAAATG — higher, 0.266
- CAAGGTAG — lower, -0.142
- ATGCGCCG — lower, 0.00281
- AAAGAGAT — lower, -0.0227
- AGCGAGAA — lower, -0.0207
- CAAATCCA — lower, 0.151
- ACAATCCG — lower, 0.116
- GAAATCCA — lower, 0.0886
- ACAATCCA — higher, 0.287
- GCAATCCA — lower, 0.0882
- AAAATCCA — higher, 0.28
